# Screens from PubChem.
# KCNQ2 block: rat KCNQ2 potassium channel inhibitors, primary screen, cell-based, CHO-K1, FluxOR thallium flux, B-score | Potassium voltage-gated channel subfamily KQT member 2 (Rattus norvegicus), O88943 | 20 min; hits give low values | B-score at 10 µM | 1.1% of 310,000 active | AID 2156, 2009;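 active = fluorescence ratio B-score at most minus 3 library SDs, with starting brightness B-score within 2 library SDs, cut at about -5.5 in these data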
# Target sequence (O88943 whole entry, looked up): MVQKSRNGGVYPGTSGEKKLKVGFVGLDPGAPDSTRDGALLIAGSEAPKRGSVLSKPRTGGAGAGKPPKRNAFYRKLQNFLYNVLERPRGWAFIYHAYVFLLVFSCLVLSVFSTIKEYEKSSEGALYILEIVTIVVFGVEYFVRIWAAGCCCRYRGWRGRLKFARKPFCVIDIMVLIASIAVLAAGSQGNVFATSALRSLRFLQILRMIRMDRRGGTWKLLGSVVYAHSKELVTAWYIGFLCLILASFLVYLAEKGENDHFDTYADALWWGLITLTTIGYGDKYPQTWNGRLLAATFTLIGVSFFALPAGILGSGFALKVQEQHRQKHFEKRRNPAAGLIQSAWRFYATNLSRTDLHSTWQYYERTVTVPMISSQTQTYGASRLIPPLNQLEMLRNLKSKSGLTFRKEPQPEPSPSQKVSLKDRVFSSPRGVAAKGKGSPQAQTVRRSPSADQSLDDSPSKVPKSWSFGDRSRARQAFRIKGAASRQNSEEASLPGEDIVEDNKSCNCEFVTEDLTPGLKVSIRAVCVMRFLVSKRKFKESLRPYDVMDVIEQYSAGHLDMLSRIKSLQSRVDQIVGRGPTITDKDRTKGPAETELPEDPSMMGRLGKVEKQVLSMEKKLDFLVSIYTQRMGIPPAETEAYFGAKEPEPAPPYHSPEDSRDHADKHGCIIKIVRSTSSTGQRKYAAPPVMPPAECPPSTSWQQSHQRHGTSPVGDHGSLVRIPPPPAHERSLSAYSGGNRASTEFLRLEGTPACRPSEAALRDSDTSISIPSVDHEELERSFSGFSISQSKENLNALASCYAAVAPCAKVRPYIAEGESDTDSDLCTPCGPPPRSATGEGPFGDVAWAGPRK
# KCNQ2 pot: potentiators of rat KCNQ2 potassium channel; CHO-K1 KCNQ2, FluxOR thallium flux fluorescence; hits give high values; B-score at 10 µM; 0.54% of 310,000 active; AID 2239, 2010;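 active = fluorescence ratio B-score at least 3 SD of library B-scores, with initial fluorescence B-score within 3 of them, cut at about 5.3 in these data; same plate scores as AID 2156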;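 note: B-score of peak minus minimum over baseline fluorescence ratio after K+ and Tl+ stimulus; positive B-score means potentiation of KCNQ2 with more thallium influx and brighter signal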
# Active calls of the source: *; i = inactive; x = not tested or not shown. Most compounds without a hit are left out; they make up all but 1.6% or so of the library.
SMILES,KCNQ2 block,KCNQ2 pot
CC(=O)N1c2ccc3ccccc3c2C(C)CC12CCCCC2 (centres undefined),-6.6*,-6.6
COc1cccc(/C=N/NC(=O)c2ccc([N+](=O)[O-])cc2Cl)c1O,i,7.7*
COc1cc(CCN2C(=O)c3cccc4cccc(c34)C2=O)c(S(=O)(=O)N2CCC(C)CC2)cc1OC,-6.7*,-6.7
CCCOc1ccccc1NC(=O)c1c(-c2ccccc2)noc1C,-6.1*,-6.1
COc1cc(CNCCO)cc(Br)c1OCc1ccccc1Cl,i,x
CN(CC(=O)Nc1ccc(Cl)c(Cl)c1)C(=O)CC1OC(=O)c2ccccc21 (centres undefined),i,x
O=C(CN1C(=O)CSc2ccc(S(=O)(=O)N3CCCCC3)cc21)NCc1ccccc1Cl,i,x
O=C(NCc1ccncc1)C(=O)Nc1nc(C23CC4CC(CC(C4)C2)C3)cs1,i,0.15
O=C(Nc1ccccc1)N(Cc1ccccc1)CC(O)C(F)(F)F (centres undefined),i,x
O=C(NCC1CCCO1)c1cc2ccccc2o1 (centres undefined),i,0.49
COc1ccccc1C1CC(c2cccs2)=NN1C(=O)CCC(=O)O (centres undefined),i,0.69
COC(=O)Cn1cc(S(=O)(=O)NCc2ccc(C)cc2)c2cc([N+](=O)[O-])ccc21,i,1.4
O=C(N/N=C/c1ccco1)C1CC1,i,1.2
CCOc1ccccc1NC(=O)c1cc(CC(C)C)oc1C,-6.2*,-6.2
COc1ccccc1NC(=S)NC1CCC(CC2CCC(NC(=S)Nc3ccccc3OC)CC2)CC1 (centres undefined),i,x
N#Cc1cccc(Nc2c3c(nc4ccccc24)CCC3)c1,i,x
COC(=O)C1=C(C)C(c2ccc(OC)cc2OC)NC(=O)N1 (centres undefined),i,x
COc1ccc(C(=O)N/C(=C/c2cccs2)c2nc3ccccc3[nH]2)cc1OC,i,1.1
O=C(NN=C(Cc1ccccc1)Cc1ccccc1)c1ccc(F)cc1,-5.6*,-5.6
CCN(CC)CCNC(=O)c1ccc(NC(=O)c2cn(-c3ccc(F)cc3)nc2-c2cccc(OC)c2)cc1,i,x
CC(=O)CSc1nnc(C(F)(F)F)n1C,i,x
O=C(COC(=O)C1(c2ccc(F)cc2)CCCC1)Nc1ncc(C(F)(F)F)cc1Cl,-7*,-7
N#CCc1cnc2ccccc2n1,i,x
Cc1cc(C)cc(NC(=O)C2C3C=CC4(O3)C2C(=O)N(CCCN(C)C)C4C(=O)NC2CCCC(C)C2C)c1 (centres undefined),i,0.19
Cc1ccc(-c2nc3c(c(SCC(=O)N4CCOCC4)n2)COC(C)(C)C3)cc1,i,x
SMILES,KCNQ2 block,KCNQ2 pot
COc1cccc(NC(=O)c2cc3cccc(OC)c3o/c2=N\O)c1,-7.1*,-7.1
CSCCC(NC(=O)c1ccccc1Cl)C(=O)NC1CCN(Cc2ccccc2)CC1 (centres undefined),i,x
COc1ccccc1C(=O)N/C(=C\c1cn(C)c2ccccc12)C(=O)N1CCCC1,i,0.87
C=CCNC(=S)NNC(=O)Cn1c(-c2ccccc2)cc(=O)n2ncnc12,i,1.1
c1ccc2c(NCC3CCCO3)nc(N3CCCCC3)nc2c1 (centres undefined),i,0.09
O=C(c1ccc(COc2ccccc2Cl)o1)N1CCN(c2ccccc2)CC1,-6*,-6
CCN(C(=O)c1cc2c(=O)[nH]c3ccc(C)cc3c2s1)c1ccccc1C,i,0.05
CC(=O)CCC(=O)OCC(=O)c1ccc(C(F)(F)F)cc1,i,2.2
CCN(CC)CCOc1ccc(/C(=C(\Cl)c2ccccc2)c2ccccc2)cc1,-7.6*,-7.6
Cc1ccc(C(=O)COc2cc(O)c3c(=O)cc(-c4ccccc4)oc3c2)cc1,i,x
CN(Cc1ccccc1)C(=O)COc1ccccc1Cl,i,x
O=c1cc2c(nn1Cc1c(Cl)cccc1Cl)-c1ccccc1CC2,i,1.6
Cc1ccc(S(=O)(=O)Oc2ccccc2/C=N/NC(=O)c2c(Cl)cnn2C)cc1,-6*,-6
O=C(CCCCCCCCC(=O)N/N=C/c1ccco1)N/N=C/c1ccco1,i,0.39
C=CCc1c(O)c(CC)cc2c(C)cc(=O)oc12,i,1.1
Cc1cc2c(c(=O)o1)C(c1ccc([N+](=O)[O-])o1)C(C#N)=C(N)O2 (centres undefined),i,7.7*
COc1cccc(NC(=S)N(CCC(C)C)C2CCN(C(C)=O)CC2)c1,i,x
Cc1ccc(CS/C(Nc2ccccc2C)=C(\C#N)C(=O)NCc2ccco2)c(C)c1,i,x
COc1ccc(C(CNC(=O)c2oc3ccc(F)cc3c2C)N2CCCCC2)cc1 (centres undefined),-6.3*,-6.3
Cc1ccc(NS(=O)(=O)c2c(C)[nH]c(C)c2C(=O)N2CCCCC2)cc1F,i,x
CC(=O)Nc1ccc(NC(=O)C(C)OC(=O)CNC(=O)c2ccc(-c3ccccc3)cc2)cc1 (centres undefined),i,0.24
Cc1cc(NC(=O)Nc2ccccc2F)ccc1Br,i,0.06
Oc1ccc(Cl)cc1Nc1nc(NCC2CCCO2)c2ccccc2n1 (centres undefined),i,1.6
COc1ccc(-c2csc3ncnc(N4CCN(c5cccc(OC)c5)CC4)c23)cc1,i,x
CCN(CC)c1nc(NN)nc(Nc2ccc(C)c(Cl)c2)n1,i,x
SMILES,KCNQ2 block,KCNQ2 pot
CC(C)SCCCOc1ccc(C(C)(C)C)cc1,-5.8*,-5.8
C#CCN(C)CC/C=C1\c2ccccc2CSc2ccccc21,-6*,-6
Cc1nc(N)sc1-c1csc(Nc2ccccn2)n1,i,6.8*
CC(=O)N(CCP(=O)(c1ccccc1)c1ccccc1)Cc1ccco1,i,x
COc1ccccc1C(=O)NCCC(=O)Nc1ccc(OC(F)(F)F)cc1,i,0.07
CC(C)CC(NC(N)=O)C(=O)OCC(=O)N(Cc1ccccc1)Cc1ccccc1 (centres undefined),i,x
CCCCn1c(N)c(C(=S)NC(=O)CC(C)(C)C)c(=O)n(C)c1=O,i,6.9*
CC(=O)N1c2ccc(S(=O)(=O)N3CCCC3)cc2CC1C(=O)NCc1ccccc1F (centres undefined),i,0.68
CCCC1(C(=O)OC)NC(c2ccc(OC)c(OC)c2)C2C(=O)N(c3cccc(C(C)=O)c3)C(=O)C21 (centres undefined),i,x
CCOC(=O)C1(CCOc2ccccc2)CCN(Cc2cccc3nonc23)CC1,-6.2*,-6.2
O=C(NCc1ccccc1)C(=O)Nc1nc(C23CC4CC(CC(C4)C2)C3)cs1,i,5.5*
Cc1cc(C)c(C#N)c(SCC(=O)c2cc(C)n(CCc3ccccc3)c2C)n1,-6.4*,-6.4
CC(=O)c1ccc(NC(=O)CCCN2C(=O)C(c3ccccc3)Oc3cccnc32)cc1 (centres undefined),i,0.03
Cc1cccc(C)c1OCC(=O)Nc1ccccc1C(F)(F)F,-7*,-7
Cc1cc(C(=O)NNS(=O)(=O)c2ccc(C(C)(C)C)cc2)nn1C(C)(C)C,i,x
C/C(=N/NC(=O)CN1CCN(S(=O)(=O)c2ccc(C)cc2)CC1)c1ccco1,i,0.02
CCOC(=O)C1=NN(C(=O)c2ccc(OC)cc2)C(O)(c2ccc(Cl)cc2)C1 (centres undefined),i,16*
O=C(Nc1ccc(Cl)c(Cl)c1)Nc1ccccc1O,i,11*
Cc1cc(C)cc(NS(=O)(=O)c2ccc(-c3cnc(C4CC4)o3)cc2)c1,i,x
CCN1CCCC1CNC(=O)Cn1nc(C)n2nc(-c3ccccc3)cc2c1=O (centres undefined),i,x
CC(C)C(=O)NNC(=O)c1csc(-c2cccs2)n1,i,2
Cn1c(SC(C(=O)Nc2ccc(F)cc2)c2ccccc2)nc2ccccc21 (centres undefined),i,1.3
CCN1CCN(c2ccc(S(=O)(=O)N3CCCCC3)cc2NC(=O)CC(C)c2ccccc2)CC1 (centres undefined),i,0.02
